Where “and” joins values, the source holds several entries; their conditions need not be identical. Identical values can stand only once. More than one record can exist for a structure, and the calls need not agree. Calls of active or inactive are those of the source. How the source made its calls: active means hit-call score of the fitted dose curve at least 0.9, where 1 is the maximum; inactive means score below 0.9.

For orientation: AC50 means the concentration giving half of the maximal activity seen.

Assay [1] can be described thus: ATG_CRE_CIS: Attagene CIS-FACTORIAL HepG2 Assay for human cAMP Responsive Element (CRE) binding protein 3 (AID 2282926). The settings on record: HepG2 CRE cis-reporter, Attagene multiplexed mRNA; actives raise or lower the signal. A digest of the protocol:
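Assay format: transient reporter transfection of HepG2, 24 h treatment, total RNA isolation with DNase I step. Reporter abundance read by fluorescence after PCR and capillary separation; DMSO-normalised gain or loss fitting.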

The target of assay [2] is CCAAT/enhancer-binding protein beta (Homo sapiens) (UniProt P17676). As to the kind of experiment: ATG_C_EBP_CIS: Attagene CIS-FACTORIAL HepG2 Assay for human CCAAT/Enhancer Binding Protein (C/EBP) beta (AID 2282927). The settings on record: HepG2 Attagene cis-factorial transcription factor reporter; actives raise or lower the signal. The method in brief: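 HepG2 transiently transfected with multiplexed reporter units under cis-regulatory promoters reporting endogenous C/EBPb activity. After 24 h exposure, reporter mRNA assayed by RT-PCR, fluorescent labelling, HpaI digestion and capillary electrophoresis; bidirectional fitting versus DMSO.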
Chain of CCAAT/enhancer-binding protein beta (Homo sapiens) (P17676 whole entry, looked up): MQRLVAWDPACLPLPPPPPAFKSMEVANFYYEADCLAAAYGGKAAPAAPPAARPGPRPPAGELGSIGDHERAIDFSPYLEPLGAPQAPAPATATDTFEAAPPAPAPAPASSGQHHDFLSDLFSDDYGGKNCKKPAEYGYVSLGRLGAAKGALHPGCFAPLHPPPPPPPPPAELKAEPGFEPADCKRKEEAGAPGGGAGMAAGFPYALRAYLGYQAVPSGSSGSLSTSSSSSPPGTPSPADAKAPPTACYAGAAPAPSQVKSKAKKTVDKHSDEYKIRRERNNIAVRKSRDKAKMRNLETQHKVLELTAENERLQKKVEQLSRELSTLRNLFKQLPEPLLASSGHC

Assay [3] in a line: ATG_CMV_CIS: Attagene CIS-FACTORIAL HepG2 Assay for human CMV (Internal Marker) (AID 2282928).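 Further: endpoint acts as a background internal control marker rather than a target.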 The settings on record: HepG2 CMV promoter reporter, transcription factor profiling; actives raise or lower the signal. A digest of the protocol: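 24 h chemical treatment, HepG2 with transient multi-reporter transfection; RNA → oligo(dT) RT → PCR → 6-FAM extension → HpaI digest → CE fluorescence. Bidirectional fit, DMSO negative control.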

The nature of assay [4]: ATG_DR4_LXR_CIS: Attagene CIS-FACTORIAL HepG2 Assay for human Liver X Receptor (LXR), DR4 submotif (AID 2282929). The settings on record: HepG2 Attagene DR4 cis-reporter, mRNA transcription; actives raise or lower the signal. The method in brief:
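DR4 cis-reporter in HepG2, 24 h exposure. Detection: RT-PCR, 6-FAM labelling, CE fragment analysis. Endpoint fitted bidirectionally, DMSO = baseline.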

The target of assay [5] is Aryl hydrocarbon receptor (Homo sapiens) (UniProt P35869). As to the kind of experiment: ATG_Ahr_CIS: Attagene CIS-FACTORIAL HepG2 Assay for human Aryl Hydrocarbon Receptor (Ahr) (AID 2282930). The settings on record: HepG2 AhR cis-factorial reporter transcription; actives raise or lower the signal. The method in brief: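 HepG2 cells transiently transfected with cis-element-driven multiplexed reporter units; endogenous AhR activity read as reporter mRNA 24 h after dosing, via RT-PCR, 6-FAM labelling, HpaI digestion and capillary electrophoresis. Bidirectional fit relative to DMSO.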
Chain of Aryl hydrocarbon receptor (Homo sapiens) (P35869 whole entry, looked up): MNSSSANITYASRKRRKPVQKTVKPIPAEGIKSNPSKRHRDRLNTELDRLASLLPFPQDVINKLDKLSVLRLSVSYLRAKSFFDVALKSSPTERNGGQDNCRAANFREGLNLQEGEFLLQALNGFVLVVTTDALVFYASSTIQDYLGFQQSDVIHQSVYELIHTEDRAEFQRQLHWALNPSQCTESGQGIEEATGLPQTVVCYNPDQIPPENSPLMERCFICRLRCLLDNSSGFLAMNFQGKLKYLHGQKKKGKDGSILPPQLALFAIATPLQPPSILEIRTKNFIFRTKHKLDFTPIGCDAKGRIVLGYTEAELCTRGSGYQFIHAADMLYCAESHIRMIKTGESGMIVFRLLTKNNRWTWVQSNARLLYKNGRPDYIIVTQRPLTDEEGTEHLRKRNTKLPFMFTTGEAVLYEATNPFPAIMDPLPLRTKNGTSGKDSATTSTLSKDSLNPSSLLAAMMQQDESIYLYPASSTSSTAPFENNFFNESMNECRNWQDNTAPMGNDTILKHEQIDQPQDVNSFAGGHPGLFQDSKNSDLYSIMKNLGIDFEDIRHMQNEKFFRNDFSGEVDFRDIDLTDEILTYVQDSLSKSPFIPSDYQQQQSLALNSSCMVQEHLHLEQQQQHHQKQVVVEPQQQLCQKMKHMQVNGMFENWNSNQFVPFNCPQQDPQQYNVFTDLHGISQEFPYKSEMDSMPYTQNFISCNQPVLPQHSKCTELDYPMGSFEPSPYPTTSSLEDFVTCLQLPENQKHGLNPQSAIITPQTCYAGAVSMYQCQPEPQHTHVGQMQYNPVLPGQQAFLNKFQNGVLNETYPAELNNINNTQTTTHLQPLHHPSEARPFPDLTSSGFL

Assay [6] in a line: ATG_AP_1_CIS: Attagene CIS-FACTORIAL HepG2 Assay for human Activator Protein 1 (AP-1) (AID 2282931). The settings on record: HepG2 Attagene cis-factorial AP-1 reporter mRNA; actives raise or lower the signal. The method in brief: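 Cis-regulated reporter units transiently expressed in HepG2 report endogenous transcription-factor activity. Signal: reporter mRNA at 24 h, via RT-PCR and fluorescent capillary electrophoresis. Endpoint derived by bidirectional fitting, DMSO as negative control.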

Assay [7] is described as follows: ATG_AP_2_CIS: Attagene CIS-FACTORIAL HepG2 Assay for human Activator Protein 2 (AP-2) (AID 2282932). The settings on record: HepG2 AP-2 cis-reporter, Attagene transcription factor profiling; actives raise or lower the signal. A digest of the protocol: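 Liver-derived HepG2 line, cis-reporter system measuring endogenous factors; 24 h dosing; reporter mRNA detected by fluorescent RT-PCR and capillary electrophoresis.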

The nature of assay [8]: ATG_BRE_CIS: Attagene CIS-FACTORIAL HepG2 Assay for human Bone Morphogenetic Protein (BMP) Response Element (BRE) (AID 2282933). The settings on record: HepG2 BMP response element reporter, Attagene transcription factor profiling; actives raise or lower the signal. The method in brief:
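Transient MRTU transfection of human HepG2 liver cells; 24 h compound treatment; total RNA isolated, reverse-transcribed, PCR-amplified, 6-FAM labelled, HpaI-cut, capillary electrophoresis. DMSO = negative control/baseline, bidirectional fit.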

Assay [9] has as its target Retinoic acid receptor alpha (Homo sapiens) (UniProt P10276). Kind of assay: ATG_DR5_RAR_CIS: Attagene CIS-FACTORIAL HepG2 Assay for human Retinoic Acid Receptor Alpha (RARE), DR5 submotif (AID 2282934). The settings on record: HepG2 Attagene cis-factorial RARE DR5 reporter, mRNA; actives raise or lower the signal. A digest of the protocol: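 HepG2 cells transiently transfected with multiplexed reporter units; DR5 cis-element drives reporter through endogenous transcription factors. After 24 h dosing, reporter mRNA quantified by RT-PCR, fluorescent labeling, HpaI digestion and capillary electrophoresis; bidirectional fitting versus DMSO.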

Assay [10] concerns the target Transcription factor E2F1 (Homo sapiens) (UniProt Q01094). Kind of assay: ATG_E2F_CIS: Attagene CIS-FACTORIAL HepG2 Assay for human E2F Transcription Factor 1 (AID 2282935). The settings on record: HepG2 Attagene cis-reporter, E2F reporter RNA transcripts; actives raise or lower the signal. The method in brief:
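Liver-derived HepG2 cells expressing transfected promoter-driven reporter units received test chemical for 24 hours. Signal gains or losses were fitted bidirectionally against DMSO.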

Assay [11] can be described thus: ATG_E_Box_CIS: Attagene CIS-FACTORIAL HepG2 Assay for human Enhancer Box (E-box) (AID 2282936). The settings on record: HepG2 E-box cis-reporter transcription, actives raise or lower the signal. The method in brief:
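In this cell-based setup, HepG2 cells bearing transfected promoter-driven reporter units were exposed to chemicals for 24 h; reporter transcripts were amplified, 6-FAM-labelled, cut with HpaI and sized by capillary electrophoresis.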

A short description of assay [12]: ATG_M_61_CIS: Attagene CIS-FACTORIAL HepG2 Assay for M61 Transcription Factor (Internal Marker) (AID 2282937). The settings on record: HepG2 Attagene CIS-FACTORIAL M61 internal marker reporter; actives raise or lower the signal. The method in brief: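 Background-control endpoint: HepG2 cells with cis-regulated reporter constructs, 24 h exposure, reporter mRNA detected via fluorescent primer extension and capillary electrophoresis; values from bidirectional fitting with DMSO baseline.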

Assay [13] is described as follows: ATG_EGR_CIS: Attagene CIS-FACTORIAL HepG2 Assay for human Early Growth Response 1 (EGR1) (AID 2282938). The settings on record: HepG2 Attagene CIS-FACTORIAL EGR reporter mRNA; actives raise or lower the signal. A digest of the protocol: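 Endpoint derived by bidirectional fitting versus DMSO vehicle. Method: cis-promoter reporter units transfected into HepG2, 24 h dosing, RNA isolation, RT-PCR with 6-FAM primer extension and HpaI digestion, then capillary electrophoresis fluorescence detection.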

Chain of Transcription factor E2F1 (Homo sapiens) (Q01094 whole entry, looked up): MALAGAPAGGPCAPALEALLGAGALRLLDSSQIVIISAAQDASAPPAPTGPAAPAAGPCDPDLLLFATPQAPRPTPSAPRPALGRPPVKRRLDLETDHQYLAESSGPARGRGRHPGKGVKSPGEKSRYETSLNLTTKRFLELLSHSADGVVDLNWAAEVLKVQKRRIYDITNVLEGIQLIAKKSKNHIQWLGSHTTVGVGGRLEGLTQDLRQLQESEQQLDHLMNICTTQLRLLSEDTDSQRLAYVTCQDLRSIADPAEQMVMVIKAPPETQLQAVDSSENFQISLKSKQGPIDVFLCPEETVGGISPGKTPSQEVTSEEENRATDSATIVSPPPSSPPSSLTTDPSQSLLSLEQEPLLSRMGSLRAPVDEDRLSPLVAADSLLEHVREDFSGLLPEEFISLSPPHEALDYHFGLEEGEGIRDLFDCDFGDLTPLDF
Chain of Retinoic acid receptor alpha (Homo sapiens) (P10276 whole entry, looked up): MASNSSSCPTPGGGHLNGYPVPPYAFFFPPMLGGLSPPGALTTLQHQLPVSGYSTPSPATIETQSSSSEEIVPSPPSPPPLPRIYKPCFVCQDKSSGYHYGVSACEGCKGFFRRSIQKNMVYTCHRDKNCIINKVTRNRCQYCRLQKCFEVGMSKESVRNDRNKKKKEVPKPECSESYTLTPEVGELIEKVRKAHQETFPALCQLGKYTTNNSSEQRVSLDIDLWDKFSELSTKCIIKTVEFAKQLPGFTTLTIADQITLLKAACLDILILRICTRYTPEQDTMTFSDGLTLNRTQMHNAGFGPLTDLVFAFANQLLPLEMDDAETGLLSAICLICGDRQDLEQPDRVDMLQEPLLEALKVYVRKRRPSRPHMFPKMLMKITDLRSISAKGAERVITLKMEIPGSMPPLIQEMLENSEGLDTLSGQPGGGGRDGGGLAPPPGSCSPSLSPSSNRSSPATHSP

Take `Cc1cccc(OP(=O)(Oc2cccc(C)c2)Oc2cccc(C)c2)c1`: the compound was classed as inactive in [1], in assay [2], in [3], in [4], in assay [5] and in assay [6]. In addition, the outcome in [7], in assay [8], in [9], in assay [10], in assay [11] and in assay [12] was inactive. For the same compound, the compound was called inactive in assay [13].

`ClCCCCl`: the result in assay [1], in assay [2], in assay [3], in assay [4], in assay [5] and in assay [6] was inactive. Further, the compound was classed as inactive in [7], in [8], in assay [9], in assay [10], in [11] and in [12]. In assay [13], the compound was called inactive.

On to `CC(C)CP(=S)(S)CC(C)C`, for which the compound was classed as inactive in assay [1], in assay [2], in [3], in assay [4], in [5] and in assay [6]. The call in assay [7], in assay [8], in assay [9], in [10], in assay [11] and in [12] was inactive. For the same compound, in assay [13], the result was inactive.

`CCCCCCCCCCCCOS(=O)(=O)O`: the compound was classed as inactive in assay [1], in assay [2], in assay [3], in [4], in assay [6] and in assay [7]. In addition, the compound was called inactive in assay [8], in assay [10], in assay [11], in assay [12] and in assay [13]. Further, the AC50 in [4] is 49.3 µM (active).

`O=c1oc2ccccc2c(O)c1C(CC(O)c1ccc(-c2ccc(Br)cc2)cc1)c1ccccc1` (stereo not given): the half-maximal activity concentration (AC50) in [1] was 39 µM (active); in assay [4] it was 37.6 µM (active) and 30.8 µM (active); in [7] it was 54.8 µM (active) and 48.2 µM (active); in assay [10], 40.6 µM (active); in [11], 54.6 µM (active); in assay [13], 41.1 µM (active) and 17.8 µM (active). For the same compound, the call in assay [1], in assay [2], in [3], in [5], in assay [8] and in assay [10] was inactive. In addition, the outcome in assay [11] and in assay [12] was inactive.

(Values after PubChem BioAssay (EPA / NIEHS).)
